Bioassay records deposited in PubChem BioAssay by National Center for Advancing Translational Sciences (NCATS).
Only some compounds are listed: those with a hit (about 4.6% of all), similar ones and a draw of the others.
TexasRed fluor: counter-screen for TRb-SRC2 inhibitors: fluorescence interference | Potency, µM (highest dose often 106 µM), for the others: top-dose fluorescence change, negative = quenching | TRb/SRC2 Texas Red total fluorescence interference | 280,000 compounds, 0.29% hits; active = well fitted curve in either direction with a large enough effect; inconclusive = small, poorly fitted or top-dose-only effect; note: potency is the fitted concentration of half-maximal effect
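Flags fluorescent or light-absorbing compounds by total fluorescence, S + 2P, at 555 nm excitation and 632 nm emission. Mixture: 20 nM Texas Red SRC2 peptide, 0.6 uM human TRb LBD, 1 uM T3, 5% DMSO; compound exposure 5 h at ambient temperature.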
Tau fluor cs: counter-screen for tau fibril formation inhibitors; tau K18 P301L Alexa594 fluorescence, heparin fibrillization; Potency, µM (top dose mostly 57.7 µM), for the others: top-dose activity change, negative = decrease; 280,000 compounds, 0.93% hits; note: potency is the fitted concentration of half-maximal effect; nearly all actives have a fitted effect of over 55% in size
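Human tau K18 P301L (15 uM unlabeled, 0.24 uM Alexa 594-labeled) in 100 mM sodium acetate pH 7 with 20 uM heparin, 6 hr at 37 C. ThT 30 uM added, 1 hr ambient; Alexa 594 FP and total fluorescence read at 555/632 nm.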
TRb-SRC2 inh: inhibitors of human thyroid hormone receptor beta-SRC2 interaction | Potency, µM (doses to about 106 µM), inactives show at the highest dose activity change, negative = inhibition, usual class: inhibitors | 280,000 compounds, 0.065% hits | TRbeta-SRC2 peptide binding, fluorescence polarization; receptor liganded with 1 µM T3;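 note: potency is the fitted concentration of half-maximal effect; plate controls were bound peptide for no effect and peptide without receptor for full effect; nearly all actives have a fitted effect of over 50% in size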
Target sequence (P10828 whole entry, looked up): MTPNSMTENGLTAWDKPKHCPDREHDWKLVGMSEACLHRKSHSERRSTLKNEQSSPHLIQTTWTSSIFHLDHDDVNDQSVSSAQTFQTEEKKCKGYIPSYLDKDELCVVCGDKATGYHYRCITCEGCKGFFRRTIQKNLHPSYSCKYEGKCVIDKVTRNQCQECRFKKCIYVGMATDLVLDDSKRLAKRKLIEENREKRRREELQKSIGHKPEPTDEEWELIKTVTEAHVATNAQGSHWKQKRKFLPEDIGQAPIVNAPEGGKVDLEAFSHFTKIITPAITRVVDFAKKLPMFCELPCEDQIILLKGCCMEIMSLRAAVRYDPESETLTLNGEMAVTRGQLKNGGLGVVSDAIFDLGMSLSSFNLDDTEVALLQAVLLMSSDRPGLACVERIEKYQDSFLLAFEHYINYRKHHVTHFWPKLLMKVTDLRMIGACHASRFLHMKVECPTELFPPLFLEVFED
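A fluorescence polarization screen tested compounds at multiple concentrations against complex formation between 0.6 uM TRb ligand-binding domain and 20 nM Texas Red SRC2 peptide, with 1 uM T3 present; readout after 5 hr.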
Tau fibril ThT: inhibitors of human tau fibril formation, thioflavin T binding | Potency, µM (titrated, usually from 57.4 µM), inactives show top-dose activity, negative = inhibition, hits mostly inhibitors | P10636 | recombinant tau K18 P301L (four-repeat tau fragment), heparin-induced fibrillization, ThT fluorescence | 270,000 compounds, 2.1% hits; note: potency is the fitted concentration of half-maximal effect; nearly all actives have a fitted effect of over 55% in size
Target sequence (P10636 561-689 P618L limits assumed): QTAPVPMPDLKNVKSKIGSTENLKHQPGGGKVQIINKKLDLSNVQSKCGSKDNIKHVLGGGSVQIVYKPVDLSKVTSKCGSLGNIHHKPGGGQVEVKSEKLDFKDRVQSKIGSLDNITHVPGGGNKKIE
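Aggregation was driven by heparin (20 uM final) acting on recombinant tau […] bearing P301L in 100 mM sodium acetate pH 7; fibrils were detected with Thioflavin T.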
PNC inhibitor: blocks assembly of the perinucleolar compartment. PC3M PTB-GFP, PNC prevalence imaging, 16 h; active compounds read low. activity change (PNC), negative = inhibition, % at 10 µM. 140,000 compounds, 3.1% hits. AID 2417;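 active = readout at or below -70, meaning at least 70% loss of cells showing the perinucleolar compartment, a nuclear body marking cancer cells; inconclusive = readout between -30 and a set limit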;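 note: plate controls were DMSO wells for no effect and camptothecin positive control wells for full effect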
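Read-out is percentage of cells bearing a perinucleolar compartment, from automated 20x imaging of fixed, Hoechst-stained PC3M PTB-GFP cells. Cells were seeded 4 h, then exposed 16 h to compound (23 nl of library stock) in duplicate plates.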
Tau fibril FP: tau fibrillization inhibition (FP); P10636; K18 P301L tau heparin fibrillization, Alexa594 FP, 6 h; Potency, µM (highest dose often 57.7 µM), inactives show at the top dose activity, negative = inhibition, most hits filed as inhibitors; 280,000 compounds, 0.39% hits; note: potency is the fitted concentration of half-maximal effect; nearly all actives have a fitted effect of over 55% in size
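Quantitative HTS format: compounds meet 15 uM recombinant K18 P301L tau and Alexa 594-tau tracer in 100 mM sodium acetate pH 7; 20 uM heparin triggers fibrillization at 37 C over 6 hr; FP gives the signal.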
Numbers without * were called inactive; ? = inconclusive; / = no result given; ! = not active in a repeat; [ ] = another dose, or the depositor's remark. Unless noted, calls come from the whole dose curve; as a rule, active = well fitted curve in the direction sought with a large enough effect; inconclusive = small, poorly fitted or top-dose-only effect, or another doubt; inactive = no such curve, though single readings can be large; an effect the other way counts as inactive or inconclusive. Unless noted, % is set by controls: 0 for no effect and ±100 for the full control effect.

SMILES	TexasRed fluor	Tau fluor cs	TRb-SRC2 inh	Tau fibril ThT	PNC inhibitor	Tau fibril FP
COc1ccccc1CCNC(=O)CSc1nc(-c2ccco2)cc(C(F)(F)F)n1	2%	-5%	5%	-3%	38	-2%
O=C(COc1ccc(Br)cc1)NNC(=S)NC(=O)c1ccccc1[N+](=O)[O-]	0%	1%	-5%	2%	9	-2%
O=C(CC(SCc1ccco1)c1ccc(O)cc1)c1cccs1 (stereo not given)	2%	?	-13%	-13%	49	-9%
O=c1c2ccccc2oc2nc(-c3ccco3)n(CCc3ccccc3)c(=O)c12	1%	-5%	3%	-14%	-100*	-3%
CCn1cc(SCC(=O)N2CCOCC2)c2ccccc21	1%	10%	-9%	1%	?	-2%
COc1ccc(OC)c(NC(=O)N2CC(C)Oc3ccc(C)cc32)c1 (stereo not given)	?	?	-10%	16%	/	-4%
Cc1cc(SCC(=O)c2ccc(O)c(O)c2)nc2ccccc12	-2%	28µM*[quencher]	2%	?	/	-6%
O=C(O/N=C\c1ccc(N2CCOCC2)c([N+](=O)[O-])c1)c1ccccc1Cl	-3%	?	1%	13µM*	81	12%
CCOC(=O)c1ccc(NC(=O)CN2C(=O)CSC2=O)cc1	2%	-3%	10%	-11%	-90*	?
CC[C@@H]1C(c2cccc(C)c2)=NN(c2ccccc2)[C@H]1C(=O)N1CCOC1=O	-2%	?	0%	-10%[81.4 µM]	/	17%[81.3 µM]
NS(=O)(=O)c1ccc(N/N=C/c2ccccc2C(=O)O)c([N+](=O)[O-])c1	-13%	-6%	6%	?	/	9%
CC(=O)N1CCN(C2=NC(=O)C(=C3CCCCC3)S2)CC1	1%	-2%	-4%	-7%	-100*	-4%
O=S(=O)(c1ccc(F)cc1)N1CCN(c2ccccc2)CC1	2%	-21%	9%	-14%	0	4%
CC(NC(=O)C1CCCCC1)C(=O)NC1=NCCS1 (stereo not given)	0%	-2%	8%	-3%	-112*	5%
Cc1cc(C)cc(-n2ccnc2SCC(=O)Nc2ccc3c(c2)OCCO3)c1	-2%	-15%	-26%	-15%	-85*	11%
O=C(/C=C/NCC(=O)c1ccccc1)c1ccc(Br)cc1	-1%	-25%	11%	?	-97*	-8%
CC1(OC(=O)C2CCCC2)C(=O)C=C2C=C(c3ccsc3)N(CCc3ccccn3)C=C2C1=O (stereo not given)	2%[11.2 µM]	-19%[11.6 µM]	1%[11.2 µM]	4µM*	/	?
O=C(NC(=S)Nc1ccc(N2CCCC2)cc1)c1ccccc1[N+](=O)[O-]	0%	-20%	-5%	?	-83*	5%
COc1ccc(C2NC3=C(CCCC3)C(C#N)(C#N)C2(C#N)C#N)cc1 (stereo not given)	16%	?	?	25µM*	?	?
CCN(C(=O)COC(=O)CNC(=O)c1ccc(C)c(C)c1)C1CCS(=O)(=O)C1 (stereo not given)	-3%[53 µM]	4%	0%[53 µM]	-5%	-121*	-4%
CCOC(=O)CSc1cn2c(n1)CCC2	-9%	1%	-12%	-2%	-100*	-6%
CCN(CC)c1ccc(C=C2C(=O)OC3(CCCCC3)OC2=O)cc1	13%	-3%	14%	-18%	/	3%
CCCOc1ccc(N2C(=O)CC(N(Cc3ccc(S(N)(=O)=O)cc3)C(=O)CC)C2=O)cc1 (stereo not given)	-1%	3%	-8%	0%	?	-6%
Cn1c(=O)n(C)c2cc(/C=N/NC(=O)c3cc4cc(Br)ccc4o3)ccc21	-2%	-22%	0%	?	/	-7%
COc1ccc(-n2c(SCC(=O)NCc3ccco3)nc3c([nH]c4ccccc43)c2=O)cc1	3%	-11%	3%	-2%	-108*	-10%
SMILES	TexasRed fluor	Tau fluor cs	TRb-SRC2 inh	Tau fibril ThT	PNC inhibitor	Tau fibril FP
O=C1NC(=S)S/C1=C\c1coc2ccccc2c1=O	14%	-4%	-23%	7.9µM*	/	-8%
COc1cc(Cl)c(C)cc1NC(=O)CSC	-4%	-6%	4%	-7%	?	-2%
CC(C)n1c(=N)c(C(=O)NCc2cccnc2)cc2c(=O)n3ccccc3nc21	-4%	-7%	4%	-7%	/	0%
O=C(CCc1nc2ccccc2[nH]1)N1CCc2ccccc2C1	-2%	-14%	-1%	-6%	-91*	-4%
N#Cc1cc2c(nc1SCc1nc3ccccc3[nH]1)CCC2	-11%	?	2%	6.3µM*	5	12%
CCn1ncc(Cl)c1C(=O)Nc1ccncc1	-5%	5%	2%	0%	-114*	2%
O=c1[nH]c(/C(=N\O)c2ccccc2)no1	-5%	-12%	-6%	?	?	?
CCn1cc(C(=O)N2CCN(c3cccc(Cl)c3)CC2)c(=O)c2cc(S(=O)(=O)N3CCC(C)CC3)ccc21	-1%	-17%	3%	-16%	/	1%
COc1cccc(/C=C2\SC(=S)N(N3CCOCC3)C2=O)c1OC	-15%	-11%	3%	?	-8	-5%
S=C(Nc1ccc2nsnc2c1)N1CCCC1	-8%	-19%	?	25µM*	/	?
Oc1[nH]c2ccc(Br)cc2c1N=NC(=S)N1CCOCC1	-7%	?	-5%	10µM*	/	0%
Cc1c(Cl)cccc1NS(=O)(=O)c1ccc2c(c1)C1C=CCC1C(c1ccc(C(=O)O)cc1)N2 (stereo not given)	-12%	?	10%	25µM*	/	?
O=C(/C=C/c1ccc(Cl)c([N+](=O)[O-])c1)Nc1ccc(N2CCCC2)cc1	-1%	18µM*[quencher]	-14%	0.89µM*	4	-4%
COC(=O)C1C(=O)OC(C)(C)C1C(C)C(=O)c1ccccc1 (stereo not given)	-2%	-4%	-7%	-5%	-13	-3%
CCCCN(CCCC)S(=O)(=O)c1ccc(NC(=O)c2cccs2)cc1	1%	?	8%	-4%	30	14µM*
CCc1cccc(C)c1NC(=O)CO/N=C(\N)CC(=O)NC1CCCCC1	0%	7%	-3%	-1%	/	5%
CCCCC1=CC2=CC(=O)C(C)(OC(=O)CCc3ccccc3)C(=O)C2=CO1 (stereo not given)	-1%	?	4%	25µM*!	/	?
CCN1/C(=C2\OC(=S)N(C)C2=O)C=Cc2ccccc21	2%	-13%	?	?	/	-1%
N#CC(=C(/N)Sc1ccccc1N)/C(C#N)=C(/N)Sc1ccccc1N	-4%	25µM*[quencher]	1%	35µM*	/	/
Cc1cccc(Oc2nc3ccccn3c(=O)c2/C=C(\C#N)C(=O)NC2CCS(=O)(=O)C2)c1 (stereo not given)	1%[53 µM]	5%	2%[53 µM]	-1%	-104*	4%
